Compounds without any hit were thinned out: in the full panel of roughly 83,000, 20% have a hit.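 Plates (96-well) were seeded with cells, treated with compound at one concentration, and incubated for 48 hours before percent growth was determined.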 Active and inactive are the calls of the source. How the source made its calls: active means growth percent below 10; inactive means the rest.
Each molecule was assayed on NCI-H322M lung (assay: NCI-60 one-dose screen, 48 h (100 = growth as untreated, 0 = no growth, -100 = all killed)). Settings: 10 µM unless noted.
`Nc1cc(NN=C(c2ccc(O)cc2)c2ccc(O)cc2)c([N+](=O)[O-])cc1[N+](=O)[O-]` was tested, and the growth was 110% (inactive).
For `CSc1nc2c(c(=O)n1C)C1(C(=O)N(Cc3ccccc3)c3ccccc31)c1c(nc(SC)n(C)c1=O)N2`, the growth was 95.5% (inactive).
`NNC(=O)c1ccc(C(=O)NN)cc1` was tested, and the growth was 102% (inactive).
For `COc1cc(Cl)cc(-c2nn(C(=O)NS(=O)(=O)c3ccccc3)cc2-c2ccncc2)c1`, the growth was 96% (inactive).
For `CCN(CC)CC(C)Nc1ccc(C)c2sc3ccccc3c(=O)c12` (stereo not given), the growth was 91.8% (inactive).
For `COc1ccc2c3ccnc(C(F)(F)F)c3n(CCCCN)c2c1`, the growth was 65.3% (inactive).
With `COc1ccc(C2CC(c3cc(OC)c(OC)c(OC)c3)=NN2C(C)=O)cc1OCC(=O)Nc1nc2ccc(C(F)(F)F)cc2s1` (stereo not given) the growth was 79.6% (inactive).
With `COC(=O)C(=Cc1ccccc1[N+](=O)[O-])C(=O)OC` the growth was 54.9% (inactive).
With `C=CCCCCOc1ccccc1-c1cnc(OCCCCC=C)n1C` the growth was 72% (inactive).
For `O=C(O)c1cccc(CN2CCN(c3cc4c(cc3F)c(=O)c(C(=O)O)cn4C3CC3)CC2)c1O`, the growth was 111% (inactive).
With `Cc1cc(C)c(O)c(CNCCCCCCNCc2cc(C)cc(C)c2O)c1` the growth was -12.6% (active).
With `Cc1cnc(N)nc1OCC(C)(C)CNC(=O)c1cccc(-c2ccc(S(=O)(=O)Nc3ccc4c(c3)N(C(=O)C3CC3)CCC4)cc2)c1` the growth was 84.2% (inactive).
In the case of `CCOc1cc(NC(=O)c2ccccc2)c(OCC)cc1N`, the growth is reported as 141% (inactive).
`CCN(CC)c1ccc(/C=C/c2ccc3cc(C)ccc3[n+]2CC)cc1` was tested, and the growth was 35.9% (inactive).
In the case of `O=C1COCCN1c1ccc(NCc2cn(Cc3ccccc3)c3ccccc23)cc1`, the growth is reported as 86.1% (inactive).
For `c1nc(N2CCOCC2)c2[nH]ccc2n1`, the growth was 104% (inactive).
For `O=C(Nc1cccc2cccnc12)c1cc(C(=O)c2ccc(Cl)cc2)n2ccc(-c3ccncc3)cc12`, the growth was 95.7% (inactive).
In the case of `COc1cc2c(c(OC)c1)C1c3cc(OC)ccc3NC(=O)N1CC2` (stereo not given), the growth is reported as 102% (inactive).
`CC[C@]1(O)CC2CN(CCc3c([nH]c4ccccc34)[C@@](C(=O)OC)(c3cc4c(cc3OC)N(C=O)[C@H]3[C@@](O)(C(=O)OC)[C@H](OC(C)=O)[C@]5(CC)C=CCN6CC[C@]43[C@@H]65)C2)C1` (stereo not given in full) was tested, and the growth was 59.8% (inactive).
`CC(C)C1=NOC(=O)C1=Cc1cn(-c2ccco2)nc1-c1ccccc1` was tested, and the growth was 102% (inactive).
With `COC(=O)[C@H](CC(C)C)NC(=O)NC(=O)NC(=O)CI` the growth was 98.2% (inactive).
In the case of `O=C1NC(=O)C(Cc2ccc(OCc3ccc(-c4cc(F)c(F)c(F)c4)cc3)cc2)S1` (stereo not given), the growth is reported as 92.4% (inactive).
With `NC(=O)CC1C=CCC1` (stereo not given) the growth was 108% (inactive).
For `CC(C)C1=NOC(=O)C1=Cc1cn(-c2ccccc2)nc1-c1ccccc1`, the growth was 91% (inactive).
In the case of `COc1ccc2c(c1)c(-c1noc(C(=O)c3cn(C)c4ncc(Br)cc34)n1)cn2C`, the growth is reported as 92.9% (inactive).
In the case of `C#C[C@]1(O)CC[C@H]2[C@@H]3CC=C4c5nc(Nc6ccccn6)sc5CC[C@]4(C)[C@H]3CC[C@@]21C`, the growth is reported as 35.8% (inactive).
`O=C1CN(Cc2ccc(C(=O)NO)cc2)C(=O)[C@@H](Cc2ccccc2)N1` was tested, and the growth was 102% (inactive).
With `COC(=O)[C@]1(C)CC[C@]2(C)CC[C@]3(C)C(=CC(=O)[C@@H]4[C@@]5(C)CCC(=O)NC(C)(C)[C@@H]5CC[C@]43C)[C@@H]2C1` the growth was 29.1% [100 µM] (inactive).
`O=C(CSc1nc2ccc([N+](=O)[O-])cc2[nH]1)Nc1cccc(Cl)c1` was tested, and the growth was 62.4% (inactive).
In the case of `CCn1cc(-c2ccnc(NCCNS(=O)(=O)c3cccc4ccccc34)c2)c(-c2cccc(O)c2)n1`, the growth is reported as 98.9% (inactive).

From PubChem BioAssay (NCI)
